SMILES strings stand for the structures. Compounds without any hit were thinned out: in the full panel of roughly 83,000, 20% have a hit.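 The endpoint reported here, percent growth, reads 100 for growth as untreated, 0 for no net growth and -100 for all cells dead.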 Calls of active or inactive are those of the source.

For the experiment, the system named is HOP-62 NSCLC. The experiment can be described thus: NCI-60 one-dose screen, 48 h (100 = growth as untreated, 0 = no growth, -100 = all killed). The following applies: 10 µM unless noted. How it is done:
Growth inhibition of the HOP-62 human Non-Small Cell Lung tumor cell line is measured as a screen for anti-cancer activity. Cells are grown in 96 well plates and exposed to the test compound for 48 hours. Compounds are tested at a single concentration, which is 10^-5 M for most compounds. The reported endpoint is percent growth (GI% or GIPRCNT), where numbers from 0 - 100% represent growth inhibition, and numbers from -100% - 0 represent cell death. For example, a value of 40 represents 60% growth inhibition. A value of 0 means no net growth occurred over the course of the experiment. A value of -40 indicates 40% of cells at the beginning of the experiment died by the end of the experiment. A value of -100 means all cells are dead at the end of the experiment.
NCI-60 Human Tumor Cell Lines Screen was performed using the standard one-dose NCI protocol, which is described in more detail at https://dtp.cancer.gov/discovery_development/nci-60/default.htm.
Compounds with GIPRCNT values below 10 were considered active. Activity score was based on GIPRCNT using the following formula: […]
Score is 0 for GIPRCNT values of 100 or above, 50 for GIPRCNT values of 0, and 100 for GIPRCNT values of -100.
Turning to `O=C(CCCCCCNC(=O)c1csc(Br)n1)NO`, the growth is 48.2% (inactive). Then `CCOC(=O)c1c(NC(=O)c2ccc(C(F)(F)F)cc2)sc2c(CN3CCN(C)CC3)c(O)ccc12`, with -78.6% (active). The same measure for `Clc1ccc2[nH]cc(-c3nn4cc(-c5ccncc5)nc4s3)c2c1`: 46.6% (inactive); for `CNCCN(C)c1ccc(Nc2cc(NC3CC3)n3ncc(C#N)c3n2)cc1NC(C)=O`: 13.4% (inactive); for `CCc1cccc2c3c(sc12)C(c1ccc(F)cc1)C(C#N)=C(/N=C/c1ccc(Cl)cc1)O3` (stereo not given): 36.4% (inactive).

Regarding `CN1CC[C@@H]2[C@@]3(C)CC[C@H](O)C(C)(C)[C@@H]3CC[C@@]2(C)[C@]2(C)CC[C@@]3(CO)CCC(C)(C)C[C@@H]3C12` (stereo not given in full), the growth is 101% (inactive). The same measure for `Cc1ccc2c(n1)C(=O)C(Cl)=C(Nc1ccc(C(C)C)cc1)C2=O`: 126% (inactive); for `COc1cccc2c1[C@H](OC)[C@]13O[C@@]1(C2=O)[C@H](O)[C@H](C)[C@@](O)(C(=O)[C@@H]1O[C@H]1C)[C@@H]3O`: -26% (active); for `C=C(C)[C@@H]1CC[C@]2(C(=O)N3CCN(C)CC3)CC[C@]3(C)[C@H](CC[C@@H]4[C@@]5(C)CC[C@H](OP(=O)(OCC)OCC)C(C)(C)[C@@H]5CC[C@]43C)[C@@H]12`: 96.2% (inactive).

Take `COC(=O)c1ccc(NC2=C(Cl)C(=O)c3nc(C)ccc3C2=O)cc1`: the growth is 96.8% (inactive). The same measure for `O=C(CSc1nnc(-c2ccc(Cl)cc2)n1-c1ccccc1)Nc1ccccc1Cl`: 115% (inactive); for `CCN(CC)S(=O)(=O)c1ccc(-c2nc(C(Cl)Cl)nc3cc(-c4ccc(F)cc4)nn23)cc1`: 10.3% (inactive); for `O=c1c2cc(-c3ccc(F)cc3F)ccc2n(Nc2ccccc2)c(=O)n1-c1cccc(C(F)(F)F)c1`: 10.9% (inactive). Then `C/C(=N\NC(N)=S)c1nnn(-c2ccc([N+](=O)[O-])cc2)c1C`, with 99.4% (inactive).

In the case of `NC1[C@H]2CN(c3cnc(C(=O)Nc4cc(F)cc5cccnc45)cn3)C[C@@H]12` (stereo not given in full), the growth is 82.4% (inactive). The same measure for `CCOC(=O)c1cccnc1Nc1ccc(NC(=O)Nc2ccc(Cl)c(C(F)(F)F)c2)cc1`: 54.1% (inactive). Turning to `N#C/C(=C\c1cccc2c1OCO2)C(=O)Nc1sc2c(c1C#N)CCCC2`, the growth is 96.8% (inactive). The same measure for `Nc1cc(C(=O)N/N=C\c2ccc(OC(F)F)c(OC3CCCC3)c2)nn1CC(O)c1ccccc1` (stereo not given): 101% (inactive).

In the case of `CC(O)c1cccc(/C(N)=N/C(N)=N/c2nc3ccccc3s2)c1` (stereo not given), the growth is 98.6% (inactive). Then `CC(=O)OCCCCN1C=C/C(=C\C(=O)n2ccc3ccccc32)c2ccccc21`, with 108% (inactive); and `CN1CCN(Cc2ccc(NC(=O)c3cncc(C#Cc4cnc5ccc(N)nn45)c3)cc2C(F)(F)F)CC1`, with -1.79% (active). The same measure for `CN1CCN(c2ccc(Nc3nc(NCCNS(=O)(=O)c4ccc5ccccc5c4)c4sccc4n3)cc2)CC1`: 97.5% (inactive); for `Cc1ccc2c(n1)C(=O)C(Cl)=C(Nc1ccc(C(=O)OC(C)(C)C)cc1)C2=O`: 106% [9.25 µM] (inactive); for `CS(=O)(=O)c1nccc(-c2c(-c3cccc(OCc4ccc(Cl)c(C(F)(F)F)c4)c3)nc3sccn23)n1`: 32% (inactive). The same measure for `Cc1cc(=O)[nH]c(O)c1C#N`: 94.8% (inactive); for `CC(Nc1ncnc2ccc(-c3cnc4cnccn34)cc12)c1ccccc1` (stereo not given): 68.8% (inactive); for `Cc1ccc2c(n1)C(=O)C(Cl)=C(Nc1cccc(C)c1C)C2=O`: -0.0437% (active). Take `CN(C)CCNc1ccc2ncc(C#Cc3cncc(C(=O)Nc4ccc(CN5CCN(C)CC5)c(C(F)(F)F)c4)c3)n2n1`: the growth is -37.2% (active). Then `CN1CCN(CC#CCn2c3c(c4ccccc42)C[C@]2(C)[C@H]4CC=C5[C@@H]6CC(C)(C)CC[C@]6(C(=O)N6CCOCC6)CC[C@@]5(C)[C@]4(C)CC[C@H]2C3(C)C)CC1`, with 91.7% (inactive); and `CCOP(=O)(OCC)OC[C@]12CCC(C)(C)CC1C1=CC[C@@H]3[C@@]4(C)CCCNC(C)(C)[C@@H]4CC[C@@]3(C)[C@]1(C)CC2` (stereo not given in full), with 101% (inactive); and `COc1ccc(Cn2cc(C#N)c(N)c2C(C)=O)cc1`, with 104% (inactive). The same measure for `O=C(COc1ccc(/C=C2\C(=O)Nc3cc(Cl)ccc32)cc1)Nc1ccc(Cl)cc1`: 76.7% (inactive); for `COc1ccc(/C=N/NC(=O)c2c(N)nn(C)c2Nc2ccccc2)cc1`: 38.8% (inactive); for `Brc1ccc(-c2cc(-c3ccc4c(c3)OC=CO4)n[nH]2)s1`: 82% (inactive). The same measure for `O=S1SC(c2ccccc2)=NN1c1cc(F)cc(F)c1` (stereo not given): 48.6% (inactive).

On to `CCCCCCCCCCCC(=O)NC(C)(C)C(=O)N1CCCC1C(=O)NC(C)(C)C(=O)NC(C)(C)C(=O)N1CCCC1C(=O)NC(C)(C)C(=O)NC(C)(C)C(=O)N1CCCC1C(=O)NC(C)C(=O)NCCC(=O)NC(C)C(=O)NC(C)(C)C(=O)NC(C)(C)C(=O)NC(C)(C)C(=O)NCCC(=O)NC(C)(C)C(=O)NC(C)(C)C(=O)NC(C)(C)C(=O)NC(C)C(=O)NCCC(=O)O` (stereo not given), for which the growth was -93.3% (active). Then `CN1CCN(Cc2ccc(NC(=O)c3cncc(C#Cc4cnc5ccc(OC6CCOCC6)nn45)c3)cc2C(F)(F)F)CC1`, with -77.4% (active); and `Clc1ccc2c(N/N=C/c3c[nH]c4ccccc34)ccnc2c1`, with -75.1% (active); and `NS(=O)(=O)c1ccc(Nc2nc(N/N=C/C=C/c3ccccc3)nc(Nc3ccccc3)n2)cc1`, with 56.2% (inactive). Then `CCOC(=O)c1ccc(NC2=CC(=O)C(C)=C(C)C2=O)cc1`, with 70.5% (inactive).
